Measurements reported in PubChem BioAssay (NCATS).
Values joined by “and” are separate entries in the source; they are usually repeats but may differ in a detail not shown here. Equal entries are not always repeated. Results filed as inconclusive are left out. The source holds several records for some structures; these can differ, active in one and inactive in another. A number with no mark means an inactive call. Active and inactive are the calls of the source. Unless noted, calls come from the whole dose curve; as a rule, active = well fitted curve in the direction sought with a large enough effect; inconclusive = small, poorly fitted or top-dose-only effect, or another doubt; inactive = no such curve, though single readings can be large; an effect the other way counts as inactive or inconclusive.

Tests used:
[1] = target: Cellular tumor antigen p53 (Homo sapiens) (UniProt P04637); assay: Primary qHTS for small molecule compounds that upregulate eGFP-tagged delta133p53alpha (in N-terminal) cells. (AID 2060322); conditions: NCI-H358 eGFP-delta133p53alpha fluorescence, 24 h; activation: stronger effect = higher value; note: nearly all actives have a fitted effect of over 75% in size; note: potency is the fitted concentration of half-maximal effect;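 for activation: series mostly up to about 56 µM; 0% = DMSO vehicle and 100% = reference activator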
How it was run: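 NCI-H358 cells pre-induced 24 h with 10 ng/ml doxycycline to express N-terminal eGFP-delta133p53alpha, then dosed 24 h at 37C without doxycycline; fixed, Hoechst-stained, GFP intensity by laser scanning cytometry, normalized to DMSO (0%) and 57.5 uM 5-azacytidine (100%).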

[2] = target: Aldehyde dehydrogenase, mitochondrial (Homo sapiens) (UniProt P05091); assay: qHTS for Inhibitors of the Aldehyde Dehydrogenase Family (ALDH2) Validation screens (AID 2061302; active = well fitted inhibition curve with a large enough effect; title and protocol of this record describe different tests;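 note: plate controls were DMSO vehicle for no effect and maximal DPI positive control response for full effect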)
[3] = target: Aldehyde dehydrogenase, mitochondrial (Homo sapiens) (UniProt P05091); assay: qHTS for Inhibitors of the Aldehyde Dehydrogenase Family (ALDH2) Primary screen (AID 2061308);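 note: plate controls were vehicle for no effect and reference inhibitor for full effect; nearly all actives have a fitted effect of over 55% in size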
[4] = target: Retinaldehyde dehydrogenase 3 (Homo sapiens) (UniProt P47895); assay: qHTS for Inhibitors of the Aldehyde Dehydrogenase Family (ALDH1A3) Validation screen (AID 2061312); note: % is set by controls: 0 for no effect and ±100 for the full control effect; nearly all actives have a fitted effect of over 45% in size
[5] = target: Retinaldehyde dehydrogenase 3 (Homo sapiens) (UniProt P47895); assay: qHTS for Inhibitors of the Aldehyde Dehydrogenase Family (ALDH1A3) Primary screen (AID 2061315);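 note: plate controls were DMSO vehicle for no effect and reference inhibitor for full effect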
[6] = BET inhibitor-based combinations targeting novel dependencies in MECOM-rearranged (r) AML: SET-2 cell line (AID 2202231); conditions: SET-2 AML cells viability, CellTiter-Glo luminescence, 48 h; viability: stronger effect = lower value, concentration not given here; note: nearly all actives have a fitted effect of over 35% in size; note: potency is the fitted concentration of half-maximal effect;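 for viability: plate controls were DMSO treated cells for no effect and wells without cells for full effect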
How it was run: (§1)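 Luminescent ATP readout (CellTiter-Glo) after 48 hr drug exposure gives viability. Curves span 11 concentrations and are normalized to DMSO and empty wells. Activity is reported as area under the curve and its Z-transform within each cell line.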

[7] = BET inhibitor-based combinations targeting novel dependencies in MECOM-rearranged (r) AML: OCI-AML3 cell line (AID 2202232); conditions: Potency: OCI-AML3 viability; note: nearly all actives have a fitted effect of over 35% in size; note: potency is the fitted concentration of half-maximal effect
How it was run: as §1

[8] = BET inhibitor-based combinations targeting novel dependencies in MECOM-rearranged (r) AML: MV-4-11 cell line (AID 2202233); note: nearly all actives have a fitted effect of over 45% in size; note: potency is the fitted concentration of half-maximal effect
How it was run: (§2)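 Luminescent ATP readout (CellTiter-Glo, 15 min at room temperature) after 48 hr drug exposure gave viability. Dose-response curves, normalized to DMSO and empty-well controls, were summarized as area under the curve and its mean-centred Z-score.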

[9] = BET inhibitor-based combinations targeting novel dependencies in MECOM-rearranged (r) AML: HNT-34 cell line (AID 2202234); note: nearly all actives have a fitted effect of over 35% in size; note: potency is the fitted concentration of half-maximal effect
How it was run: as §2

[10] = BET inhibitor-based combinations targeting novel dependencies in MECOM-rearranged (r) AML: UCSD-AML1 cell line (AID 2202235); note: nearly all actives have a fitted effect of over 40% in size; note: potency is the fitted concentration of half-maximal effect
How it was run: as §2

[11] = BET inhibitor-based combinations targeting novel dependencies in MECOM-rearranged (r) AML: AML-191 cell line (AID 2202236; note: nearly all actives have a fitted effect of over 35% in size; note: potency is the fitted concentration of half-maximal effect)
How it was run: as §1

[12] = BET inhibitor-based combinations targeting novel dependencies in MECOM-rearranged (r) AML: AML-194 cell line (AID 2202237; note: nearly all actives have a fitted effect of over 40% in size; note: potency is the fitted concentration of half-maximal effect)
How it was run: as §1

[13] = qHTS for Inhibitors of the Aldehyde Dehydrogenase Family (ALDH1A2, ALDH1A3, ALDH2, ALDH3A1) (AID 2061307); note: test system not described further here; potency is the fitted concentration of half-maximal effect; nearly all actives have a fitted effect of over 50% in size
[14] = target: Retinaldehyde dehydrogenase 3 (Homo sapiens) (UniProt P47895); assay: qHTS for Inhibitors of the Aldehyde Dehydrogenase Family (ALDH1A3) Confirmatory screens (AID 2061311); note: potency is the fitted concentration of half-maximal effect; nearly all actives have a fitted effect of over 60% in size
[15] = target: Retinal dehydrogenase 2 (Homo sapiens) (UniProt O94788); assay: qHTS for Inhibitors of the Aldehyde Dehydrogenase Family (ALDH1A2) Confirmation screens (AID 2061314); note: potency is the fitted concentration of half-maximal effect; nearly all actives have a fitted effect of over 65% in size
[16] = target: Aldehyde dehydrogenase 1A1 (Homo sapiens) (UniProt P00352); assay: qHTS for Inhibitors of the Aldehyde Dehydrogenase Family (ALDH1A1) Confirmatory screens (AID 2061316); note: potency is the fitted concentration of half-maximal effect; nearly all actives have a fitted effect of over 65% in size

Sequence of Cellular tumor antigen p53 (Homo sapiens) (P04637 whole entry, looked up): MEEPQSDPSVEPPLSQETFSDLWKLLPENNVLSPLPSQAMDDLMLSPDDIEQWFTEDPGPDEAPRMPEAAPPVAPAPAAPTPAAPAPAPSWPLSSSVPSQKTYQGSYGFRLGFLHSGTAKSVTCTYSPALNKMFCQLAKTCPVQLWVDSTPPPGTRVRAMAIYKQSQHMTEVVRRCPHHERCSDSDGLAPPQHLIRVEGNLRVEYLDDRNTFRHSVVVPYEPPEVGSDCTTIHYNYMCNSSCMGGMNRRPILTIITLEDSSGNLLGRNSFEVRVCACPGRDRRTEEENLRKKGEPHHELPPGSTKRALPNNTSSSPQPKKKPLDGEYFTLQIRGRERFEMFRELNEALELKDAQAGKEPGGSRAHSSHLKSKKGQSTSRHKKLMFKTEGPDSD

For `CS(=O)(=O)c1cccc(CNc2nc(Nc3ccc4c(c3)CCC(=O)N4)ncc2C(F)(F)F)c1`, which Potency [1] is on record?
Its Potency is 21.3 µM (active).

And the activation [1]?
Its activation is -20.3% and 55.5%.

And the Potency [2]?
Its Potency is “inactive”.

What about the Potency [3] of the same compound?
The Potency was “inactive”.

What about the Potency [4] of the same compound?
Its Potency is “inactive”.

And the Potency [5]?
Its Potency is “inactive”.

And the Potency [6]?
Its Potency is 16.6 µM (active).

What about the Potency [7] of the same compound?
Its Potency is 20.9 µM (active).

What about the Potency [8] of the same compound?
Its Potency is 0.209 µM (active).

And the Potency [9]?
Its Potency is 9.34 µM (active).

And the Potency [10]?
Its Potency is 10.5 µM (active).

And the Potency [11]?
The Potency was 9.34 µM (active).

Which results are given for `Cn1c2ccccc2c2c3c(c4c5ccccc5n(CCC#N)c4c21)CNC3=O`?
Potency [1]: 16.9 µM (active); activation [1]: -13.5%; Potency [3]: inactive; Potency [5]: inactive; Potency [8]: 0.417 µM (active); Potency [9]: 3.32 µM (active); Potency [10]: 8.33 µM (active); Potency [11]: 3.32 µM (active); Potency [12]: 4.68 µM (active)

With `NS(=O)(=O)NCCNc1nonc1C(=Nc1ccc(F)c(Br)c1)NO` as the compound, how does the Potency [1] read?
The Potency was 2.16 µM (active).

What about the activation [1] of the same compound?
Its activation is -6.33% and -3%.

What about the Potency [3] of the same compound?
The Potency was “inactive”.

What about the Potency [5] of the same compound?
The Potency was “inactive”.

And the viability [6]?
Its viability is 106%.

And the Potency [7]?
Its Potency is “inactive”.

What about the Potency [8] of the same compound?
The Potency was “inactive”.

And the Potency [9]?
The Potency was “inactive”.

And the Potency [10]?
Its Potency is “inactive”.

And the Potency [11]?
The Potency was “inactive”.

And the Potency [12]?
Its Potency is “inactive”.

For `CCc1cccc(CC)c1NC(=O)N1Cc2[nH]nc(NC(=O)c3ccc(N4CCN(C)CC4)cc3)c2C1`, which Potency [1] is on record?
Its Potency is 12.2 µM (active).

And the activation [1]?
Its activation is 5.63%.

And the Potency [3]?
Its Potency is “inactive”.

And the Potency [5]?
The Potency was “inactive”.

What about the Potency [8] of the same compound?
Its Potency is 1.32 µM (active).

What about the Potency [9] of the same compound?
The Potency was 0.742 µM (active).

And the Potency [10]?
Its Potency is 14.8 µM (active).

And the Potency [11]?
The Potency was 5.25 µM (active).

What does the source list for `O=C1Cc2cc(CCN3CCN(c4nsc5ccccc45)CC3)c(Cl)cc2N1`?
Potency [1]: 27.6 µM (active); activation [1]: -69%; Potency [2]: inactive; Potency [3]: inactive; Potency [5]: inactive

Which Potency [1] does the source give for `COc1cc2c(Nc3ccc(Br)cc3F)ncnc2cc1OCC1CCN(C)CC1` here?
Its Potency is 21.3 µM (active).

What about the activation [1] of the same compound?
The activation was 0.071% and -8.47%.

What about the Potency [3] of the same compound?
The Potency was “inactive”.

What about the Potency [5] of the same compound?
Its Potency is “inactive”.

And the Potency [7]?
The Potency was 23.5 µM (active).

What about the Potency [10] of the same compound?
The Potency was 14.8 µM (active).

And the Potency [11]?
Its Potency is 20.9 µM (active).

What about the Potency [12] of the same compound?
The Potency was 23.5 µM (active).

Which results are given for `Cc1cc(C)c(CNC(=O)c2cc(-c3ccc(CN4CCOCC4)cc3)cc3c2cnn3C2CCCC2)c(=O)[nH]1`?
Potency [1]: 4.31 µM (active); activation [1]: 7.64%; Potency [3]: inactive; Potency [5]: inactive; Potency [8]: 29.5 µM (active)

With `Cc1cn(-c2cc(NC(=O)c3ccc(C)c(Nc4nccc(-c5cccnc5)n4)c3)cc(C(F)(F)F)c2)cn1` as the compound, how does the Potency [1] read?
The Potency was 30.1 µM (active).

And the activation [1]?
Its activation is 12.7%.

And the Potency [3]?
The Potency was “inactive”.

What about the Potency [5] of the same compound?
Its Potency is “inactive”.

What about the Potency [7] of the same compound?
Its Potency is 1.18 µM (active).

And the Potency [9]?
The Potency was 0.0295 µM (active).

With `CCCC(C(=O)OCCN(CC)CC)(c1ccccc1)c1ccccc1` as the compound, how does the Potency [1] read?
The Potency was 34.7 µM (active).

What about the activation [1] of the same compound?
Its activation is -51.2%.

What about the Potency [2] of the same compound?
The Potency was “inactive”.

What about the Potency [4] of the same compound?
Its Potency is “inactive”.

For `Cc1coc2c1C(=O)C(=O)c1c-2ccc2c(C)cccc12`, which Potency [1] is on record?
The Potency was 13.5 µM (active).

What about the activation [1] of the same compound?
Its activation is 9.22%.

And the Potency [13]?
The Potency was 4.49 µM (active).

And the Potency [14]?
Its Potency is 12.7 µM (active).

What about the Potency [15] of the same compound?
Its Potency is 11.3 µM (active).

What about the Potency [16] of the same compound?
The Potency was 3.57 µM (active).

For `COCCOc1nc(-c2ccc(Cl)c(Cl)c2)n(-c2ccc(NC(=O)CCl)cc2)n1`, which Potency [1] is on record?
Its Potency is 15.1 µM (active).

And the activation [1]?
Its activation is 36.6%.

What about the Potency [3] of the same compound?
The Potency was “inactive”.

And the Potency [4]?
The Potency was “inactive”.

What about the Potency [6] of the same compound?
The Potency was 1.86 µM (active).

And the Potency [7]?
Its Potency is 2.09 µM (active).

What about the Potency [10] of the same compound?
The Potency was 1.32 µM (active).

And the Potency [11]?
The Potency was 1.05 µM (active).

And the Potency [12]?
The Potency was 0.934 µM (active).

Which Potency [1] does the source give for `NC(=O)NO` here?
Its Potency is 30.6 µM (active).

And the activation [1]?
Its activation is -16.4% and -32.9%.

And the Potency [2]?
The Potency was “inactive”.

What about the Potency [4] of the same compound?
Its Potency is “inactive”.

What about the viability [6] of the same compound?
Its viability is 114%.

And the Potency [7]?
Its Potency is “inactive”.

What about the Potency [8] of the same compound?
The Potency was “inactive”.

What about the Potency [9] of the same compound?
Its Potency is “inactive”.

What about the Potency [10] of the same compound?
The Potency was “inactive”.

And the Potency [11]?
Its Potency is “inactive”.

What about the Potency [12] of the same compound?
The Potency was “inactive”.

For `Cc1cc(Nc2nc(N[C@@H](C)c3ncc(F)cn3)ncc2Cl)n[nH]1`, which Potency [1] is on record?
Its Potency is 21.7 µM (active).

And the activation [1]?
The activation was -0.181% and 24.8%.

And the Potency [3]?
Its Potency is “inactive”.

And the Potency [4]?
The Potency was “inactive”.

And the Potency [5]?
The Potency was “inactive”.

What about the Potency [6] of the same compound?
The Potency was 1.48 µM (active).

And the Potency [7]?
The Potency was 1.32 µM (active).

What about the Potency [9] of the same compound?
Its Potency is 2.63 µM (active).

And the Potency [11]?
The Potency was 0.132 µM (active).

Which results are given for `CC(C)n1nc(-c2cc3cc(O)ccc3[nH]2)c2c(N)ncnc21`?
Potency [1]: 21.3 µM (active); activation [1]: 17.6%; Potency [3]: inactive; Potency [6]: 2.09 µM (active); Potency [7]: 1.86 µM (active); Potency [8]: 0.417 µM (active); Potency [9]: 0.372 µM (active); Potency [10]: 0.332 µM (active); Potency [11]: 0.934 µM (active); Potency [12]: 0.417 µM (active)
